# In PubChem BioAssay:
# The source made the active and inactive calls.
# Assays:
# [1] = E. coli DRC41 culture turbidity changes, primary screen, E. coli filamentation inducer project, strain DRC41, OD650, 48 h (AID 1152);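 note: E. coli MC1000 strain DRC41 lacking acrAB efflux pump and sulA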; settings: E. coli DRC41 (acrAB sulA), higher = more signal, called active from +8 up or from −8 down
# [2] = small-molecule binders of probe aLefty1, primary screen, biochemical, small-molecule microarray, 635/667 nm fluorescence (AID 1153); settings: higher = more signal;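 note: score merges spot fluorescence with signal-to-noise ratio from the scanned slide images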
# [3] = PSAC antagonists in infected red cells, primary screen, cell-based, P. falciparum Indochina, OD700, 1 h (AID 1154); settings: P. falciparum Indochina infected RBC osmotic lysis, higher = more signal, called active from +8 up or from −8 down
# [4] = PSAC antagonists in infected red cells, primary screen, cell-based, P. falciparum Indochina, OD700, 2 h (AID 1155);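 note: lysis reports solute entry through the parasite surface anion channel PSAC; channel blockers reduce lysis of infected cells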; settings: P. falciparum Indochina infected erythrocytes, osmotic lysis OD700; higher = more signal, called active from +8 up or from −8 down
# [5] = osmotic lysis modulators in infected erythrocytes, primary screen, PSAC antagonist project, cell-based, P. falciparum Indochina, OD700, 3 h (AID 1156); settings: higher = more signal, called active from +8 up or from −8 down
# [6] = PSAC antagonists in infected red cells, primary screen, cell-based, P. falciparum Indochina, OD700, 18 h (AID 1157); settings: P. falciparum Indochina infected erythrocytes, osmotic lysis OD700, 18 h; higher = more signal, called active from +8 up or from −8 down
# [7] = modulators of S6 phosphorylation in cells, primary screen, cell-based, A549, cytoblot, luminescence, serum-stimulated (AID 1158); settings: A549 phospho-S6 cytoblot, 5 h, higher = more signal;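 note: serum-stimulated A549 lung adenocarcinoma cells; signal is phosphorylated S6 detected by cytoblot immunostaining with HRP secondary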
# [8] = biological target: NADPH oxidase 2 (Homo sapiens) (UniProt P04839); assay: NOX2-dependent H2O2 signal modulators, primary screen, NOX inhibitor project, cell-based, HEK293-NOX2, PMA-stimulated, Amplex Red fluorescence (AID 1159); settings: 45 min, higher = more signal, called active from +8 up or from −8 down; note: test concentration not given here
# NADPH oxidase 2 (Homo sapiens), sequence (P04839 whole entry, looked up): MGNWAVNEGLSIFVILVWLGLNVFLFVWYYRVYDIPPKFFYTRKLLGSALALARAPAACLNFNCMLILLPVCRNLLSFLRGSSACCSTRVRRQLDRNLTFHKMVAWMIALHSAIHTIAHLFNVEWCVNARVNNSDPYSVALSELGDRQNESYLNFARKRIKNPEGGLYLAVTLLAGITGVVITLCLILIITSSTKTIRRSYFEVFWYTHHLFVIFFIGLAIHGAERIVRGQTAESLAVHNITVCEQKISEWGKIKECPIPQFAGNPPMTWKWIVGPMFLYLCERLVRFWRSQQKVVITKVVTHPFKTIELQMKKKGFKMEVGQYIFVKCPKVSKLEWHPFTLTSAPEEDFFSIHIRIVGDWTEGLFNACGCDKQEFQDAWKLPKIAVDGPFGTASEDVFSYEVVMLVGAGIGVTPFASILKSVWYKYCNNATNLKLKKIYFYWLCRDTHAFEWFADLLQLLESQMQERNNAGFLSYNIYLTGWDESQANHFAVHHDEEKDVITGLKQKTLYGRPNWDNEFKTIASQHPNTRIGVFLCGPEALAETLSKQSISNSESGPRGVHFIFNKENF
# [9] = biological target: NADPH oxidase 4 (Homo sapiens) (UniProt Q9NPH5); assay: NOX4-dependent H2O2 signal modulators, primary screen, NOX inhibitor project, cell-based, HEK293-NOX4, tetracycline-induced, Amplex Red fluorescence (AID 1160); settings: 45 min, higher = more signal, called active from +8 up or from −8 down
# NADPH oxidase 4 (Homo sapiens), sequence (Q9NPH5 whole entry, looked up): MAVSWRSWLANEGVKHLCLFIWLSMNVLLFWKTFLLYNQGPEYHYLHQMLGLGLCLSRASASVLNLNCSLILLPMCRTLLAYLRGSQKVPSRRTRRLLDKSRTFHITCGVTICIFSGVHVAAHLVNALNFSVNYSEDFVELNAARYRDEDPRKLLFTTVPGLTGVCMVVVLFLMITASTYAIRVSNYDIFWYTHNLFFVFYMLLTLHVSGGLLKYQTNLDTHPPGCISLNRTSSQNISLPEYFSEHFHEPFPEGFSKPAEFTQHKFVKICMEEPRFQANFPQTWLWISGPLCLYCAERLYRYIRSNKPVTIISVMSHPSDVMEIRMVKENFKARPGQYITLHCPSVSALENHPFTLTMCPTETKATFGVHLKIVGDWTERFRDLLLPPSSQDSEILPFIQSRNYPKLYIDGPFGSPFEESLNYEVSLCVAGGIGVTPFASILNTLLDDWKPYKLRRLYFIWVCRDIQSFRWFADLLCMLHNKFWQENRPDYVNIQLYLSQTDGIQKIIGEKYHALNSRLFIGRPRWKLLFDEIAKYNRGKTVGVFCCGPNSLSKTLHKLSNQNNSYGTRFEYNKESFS
# [10] = biological target: NADPH oxidase 5 (Homo sapiens) (UniProt Q96PH1); assay: NOX5-dependent H2O2 signal modulators, primary screen, NOX inhibitor project, cell-based, HEK293-NOX5, Amplex Red fluorescence (AID 1161); settings: HEK293-NOX5, ionomycin, 45 min, higher = more signal
# NADPH oxidase 5 (Homo sapiens), sequence (Q96PH1 whole entry, looked up): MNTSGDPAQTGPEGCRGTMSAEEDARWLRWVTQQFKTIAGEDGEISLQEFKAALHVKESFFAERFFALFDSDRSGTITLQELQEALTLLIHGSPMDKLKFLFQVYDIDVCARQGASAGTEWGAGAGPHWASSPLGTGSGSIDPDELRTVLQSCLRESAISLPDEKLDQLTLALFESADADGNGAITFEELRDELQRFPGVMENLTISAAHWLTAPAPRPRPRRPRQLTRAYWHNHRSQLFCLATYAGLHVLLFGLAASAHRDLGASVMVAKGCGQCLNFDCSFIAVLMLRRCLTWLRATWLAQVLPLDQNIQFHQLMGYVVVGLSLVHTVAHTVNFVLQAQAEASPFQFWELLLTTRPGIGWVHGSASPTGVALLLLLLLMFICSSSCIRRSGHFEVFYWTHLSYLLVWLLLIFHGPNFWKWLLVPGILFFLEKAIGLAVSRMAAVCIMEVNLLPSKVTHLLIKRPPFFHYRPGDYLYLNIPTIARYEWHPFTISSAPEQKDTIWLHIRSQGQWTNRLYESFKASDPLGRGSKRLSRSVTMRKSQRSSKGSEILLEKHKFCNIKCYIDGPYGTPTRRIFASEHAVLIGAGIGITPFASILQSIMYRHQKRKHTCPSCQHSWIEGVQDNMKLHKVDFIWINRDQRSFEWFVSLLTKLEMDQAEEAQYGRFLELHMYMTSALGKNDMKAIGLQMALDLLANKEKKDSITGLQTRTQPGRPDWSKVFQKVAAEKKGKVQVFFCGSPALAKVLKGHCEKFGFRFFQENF
# [11] = A549 cell viability effects, profiling panel, calcein-AM fluorescence, 48 h, basal (AID 1162); settings: higher = more signal; note: test concentration not given here
# [12] = adipocyte viability effects, profiling panel, cell-based, 3T3-L1 adipocytes, calcein-AM fluorescence, 48 h, basal (AID 1163); settings: 3T3-L1 adipocytes viability, higher = more signal; note: test concentration not given here
# [13] = HepG2 cell viability effects, profiling panel, calcein-AM fluorescence, 48 h, basal (AID 1164); settings: higher = more signal; note: test concentration not given here
# [14] = MM1S cell viability effects, profiling panel, calcein-AM fluorescence, 48 h, basal (AID 1165); settings: higher = more signal;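 note: viability of MM1S multiple myeloma cells under basal unstimulated conditions; test concentration not given here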
# [15] = basal RPMI8226 viability, no added stimulus, profiling panel, cell-based, calcein-AM fluorescence, 48 h, PK04 Diversity Set (AID 1166); settings: RPMI8226 myeloma viability, higher = more signal;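 note: cells grown under basal conditions without added stimulus; test concentration not given here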
# [16] = basal HepG2 mitochondrial membrane potential changes, profiling panel, cell-based, JC-1 fluorescence, 24 h, 100 nL compound (AID 1167); settings: higher = more signal; note: test concentration not given here
# [17] = basal 3T3-L1 adipocyte mitochondrial potential changes, profiling panel, cell-based, JC-1 fluorescence, 3T3-L1 adipocytes, 24 h, 100 nL compound (AID 1168); settings: JC-1 mitochondrial fluorescence, higher = more signal, called active from +8 up or from −8 down; note: test concentration not given here
# [18] = basal RPMI8226 mitochondrial membrane potential changes, profiling panel, cell-based, JC-1 fluorescence, 24 h, 100 nL compound (AID 1169); settings: RPMI8226 myeloma, JC-1 mitochondrial potential fluorescence, higher = more signal; note: test concentration not given here
# [19] = basal MM1S mitochondrial membrane potential changes, profiling panel, cell-based, JC-1 fluorescence, 24 h, 100 nL compound (AID 1170); settings: higher = more signal; note: test concentration not given here
# [20] = A549 lung cancer cell viability effects, profiling panel, resazurin fluorescence, 24 h, PK04 Diversity Set (AID 1171); settings: higher = more signal, called active from +8 up or from −8 down; note: test concentration not given here
SMILES,z-score [1],composite z-score [2],z-score [3],z-score [4],z-score [5],z-score [6],z-score [7],z-score [8],z-score [9],z-score [10],z-score [11],z-score [12],z-score [13],z-score [14],z-score [15],z-score [16],z-score [17],z-score [18],z-score [19],z-score [20]
COc1ccc(CCNC(=O)[C@@H]2c3ccccc3C(=O)N(Cc3cc(F)cc(C(F)(F)F)c3)[C@H]2c2ccc(CO)cc2)cc1,0.799 (inactive),0.659,3.5 (inactive),0.69 (inactive),0.563 (inactive),0.0614 (inactive),-0.155,-2.4 (inactive),-0.0983 (inactive),-2.21,2.41,1.33,0.492,-0.696,0.36,1.98,0.17 (inactive),-0.455,0.558,1.3 (inactive)
O=C1O[C@@H](c2ccccc2)[C@@H](c2ccccc2)N2[C@@H](c3ccccc3OCCO)[C@]3(C(=O)Nc4ccc(C#CC5(O)CCCCCC5)cc43)[C@@H](C(=O)N3CCCCCCC3)[C@H]12,0.177 (inactive),3.07,1.14 (inactive),-0.256 (inactive),0.786 (inactive),-1.64 (inactive),1.76,-0.21 (inactive),-0.596 (inactive),0.147,-1.66,1.48,-0.0161,-0.651,-2.59,-1.4,0.644 (inactive),-0.96,-1.33,-0.64 (inactive)
C=C(C(=O)CC[C@@H](OC(=O)c1ccccc1-c1ccccc1C(=O)O)c1ccc(OCCO)cc1)C(C)C,-0.383 (inactive),0.312,13.6 (active),1.37 (inactive),1.2 (inactive),0.405 (inactive),-0.26,1.43 (inactive),0.123 (inactive),-1.3,-0.514,0.517,0.654,-3.22,-2.98,-0.556,-1.2 (inactive),-0.787,-0.547,-0.0237 (inactive)
CN1C(=O)C2C(C1=O)C1C=C(CCCO)C2C(C2CC2)N1C (stereo not given),0.667 (inactive),-0.0683,-0.452 (inactive),-0.72 (inactive),0.139 (inactive),-1.17 (inactive),1.82,-0.0367 (inactive),-0.274 (inactive),0.53,-0.0397,-0.333,0.019,0.828,0.929,1.18,0.693 (inactive),-0.786,-0.641,-1.61 (inactive)
C[C@]1(C(=O)NC2CC2)c2ccccc2C(=O)N(Cc2cc(F)cc(C(F)(F)F)c2)[C@H]1c1ccc(CO)cc1,0.256 (inactive),-0.351,3.02 (inactive),0.334 (inactive),0.678 (inactive),0.597 (inactive),0.0446,-0.0377 (inactive),-0.978 (inactive),-1.46,-0.685,0.274,0.0046,0.0749,-0.237,1.2,0.0232 (inactive),0.107,-0.328,1.79 (inactive)
NCCCCCCNC(=O)[C@@H]1C[C@@H]2C(=O)NCC(=O)N2[C@@H]1c1cccc(OCCO)c1,0.884 (inactive),0.0892,1.68 (inactive),0.774 (inactive),-0.523 (inactive),0.0308 (inactive),1.51,1.29 (inactive),0.934 (inactive),1.65,0.51,0.22,1.06,0.604,-0.431,1.14,0.885 (inactive),0.533,0.307,0.678 (inactive)
COc1ccc([Si](C)(C)[C@H]2[C@H](CC(=O)N3CCC[C@H]3CO)O[C@@]3(C(=O)N(Cc4cccc(N5CCCCC5=O)c4)c4ccccc43)[C@@H]2C)cc1,0.499 (inactive),0.0799,4.11 (inactive),0.57 (inactive),0.318 (inactive),0.525 (inactive),-0.438,1.45 (inactive),1.44 (inactive),4.92,0.239,0.112,-0.134,-2.65,-3.15,2.8,0.0592 (inactive),-0.893,0.286,0.423 (inactive)
CC(C)C[C@H]1NC(=O)CNC(=O)[C@@]23C(=O)N[C@@H](Cc4ccccc4)C2[C@H](C)[C@@]2(C)O[C@H]2C3/C=C/C/C=C\CNC1=O (stereo not given in full),-0.592 (inactive),-0.103,0.392 (inactive),0.41 (inactive),-0.352 (inactive),-0.0621 (inactive),0.662,0.429 (inactive),1.21 (inactive),-0.495,-0.518,0.535,-0.899,-0.101,-0.0815,-0.561,0.451 (inactive),-0.469,-0.112,0.478 (inactive)
C[C@]1(C(=O)O)c2ccccc2C(=O)N(Cc2cc(C(F)(F)F)cc(C(F)(F)F)c2)[C@H]1c1ccc(CO)cc1,-0.485 (inactive),-0.0479,1.8 (inactive),0.168 (inactive),-0.173 (inactive),0.157 (inactive),-0.0892,0.803 (inactive),0.0284 (inactive),-0.714,-0.557,0.261,-0.164,-0.103,-0.329,-0.244,-0.107 (inactive),-0.117,-0.468,0.449 (inactive)
